# Experimental data from PubChem BioAssay (NCATS).
# Records with an inconclusive call do not appear. The source made the active and inactive calls. The call rests on the fitted dose curve; in most records, active means well fitted cell-killing curve with a large enough effect; inconclusive means small, poorly fitted or top-dose-only effect; inactive means flat fitted curve, though single readings scatter.
# Assay: Cellular viability qHTS for adrenocortical cancer (ACC) cell line NCI-H295R (AID 1963990); further: nearly all actives have a fitted effect of over 60% in size
# Conditions: CellTiter-Glo ATP luminescence, 48 h; series mostly up to 46.1 µM; activity change, negative = viability loss: at the top concentration
# Excerpt: PI: Naris Nilubol, MD Surgical Oncology Program, National Cancer Institute (NCI) National Institute of Health (NIH), Bethesda, Maryland Adrenocortical cancer (ACC) is a rare malignancy with poor survival outcomes and few treatment options. Currently, mitotane is the only FDA-approved therapy for ACC. Although adjuvant radiation therapy is rarely utilized, it has the potential to improve survival in select cases. Through a quantitative high-throughput drug screen (qHTS), we identified auranofin (AF), a thioredoxin reductase (TXNRD) inhibitor, as a promising candidate drug. This study aims to evaluate whether AF can enhance the efficacy of radiation therapy in the treatment of ACC. Two human ACC cell lines, SW-13 and NCI-H295R, were screened using the National Center for Advancing Translational Sciences (NCATS) Pharmaceutical Collection (NPC) and the Mechanism Interrogation PlatE (MIPE) library (~4,991 compounds). CellTiter-Glo (Cat # G7570, Promega, Madison, WI) was utilized to measure cell viability. Described herein are the results of the corresponding viability assay.
# PROTOCOL TABLE (as described by Inglese J, Shamu CE and Guy RK. 2007) SEQUENCE No. (e.g., 1, 2, 3, etc.); […] (e.g., Cells, Incubation, Reagent, etc.); VALUE; DESCRIPTION. 1; Cells; 5 uL; white, solid-bottom, 1536-well tissue-culture treated plates. 2; Time; overnight culture at 37C with 5% CO2. 3; Compounds and control; 23 nL; Kalypsis pin tool (Wako USA) equipped with a 1536-well pin head to transfer to the assay plates. 4; Time; 48 hours; 37C with 5% CO2. 5; Reagent; 4 uL; CellTiter-Glo luminescent substrate mix. 6; Time; 20 min at room temperature. 7; Detection; Luminescence; ViewLux plate reader NOTES (numbers refer to Sequence numbers above) 1. NCI-H295R cells were harvested from a T175 flask and resuspended in ITS-supplemented DMEM serum-free medium at a concentration of 300 000 cells/mL. Then 5 uL of resuspended cells were dispensed into each well of white, solid-bottom, 1536-well tissue-culture-treated plates using a multidrop combi dispenser. The plates were covered with stainless steel gasket lids. 2-3. The plates were cultured overnight at 37C with 5% CO2. Twenty-three nL of compounds (eight selected concentrations from the NPC / MIPE) or positive control (10 mM stock of bortezomib) in DMSO was transferred to each well of the assay plate using a pin tool (Kalypsys, San Diego, CA, USA). The final concentration of the compounds in the 5 uL assay volume ranged from 0.5 nM to 46 uM. 4-6. After 48 hours of incubation at 37C and 5% CO2, 4 uL of CellTilter-Glo luminescent substrate mix (Promega, Madison, WI, USA) was added to each well. Then the plates were incubated for 20 minutes at room temperature. 7. After incubation, luminescence was measured using a ViewLux plate reader (PerkinElmer, Waltham, MA, USA) with a clear filter was used to measure the number of metabolically competent cells. To determine compound activity in the qHTS assay, the titration-response data for each sample was plotted and modeled by a four-parameter logistic fit yielding IC50 and efficacy (maximal response) values. Raw plate reads for each titration point were normalized relative to positive control ([…], 100% inhibition) and DMSO-only wells (basal, 0%). REFERENCES: Inglese J, Shamu CE and Guy RK, Reporting data from high throughput screening of small molecule libraries, Nature Chemical Biology, 2007, 3(8): 438-441. doi.org/10.1038/nchembio0807-438.
Compound,Potency,"activity change, negative = viability loss"
CSc1ccc(/C=C2/C(C)=C(CC(=O)O)c3cc(F)ccc32)cc1,25.9 µM (active),–
COc1c2occc2c(OC)c2c(=O)cc(C)oc12,–,-8.23% (inactive)
O=C1CCc2cc(OCCCCc3nnnn3C3CCCCC3)ccc2N1,–,-1.77% (inactive)
Cc1cc(O)cc2c1O[C@](C)(CCC[C@H](C)CCC[C@H](C)CCCC(C)C)CC2,–,-0.572% (inactive)
CCCCCCCCCCCCCC(=O)N[C@H](CO)[C@H](O)c1ccc([N+](=O)[O-])cc1,–,-1.45% (inactive)
COC(=O)/C=C\C(=O)OC,–,0.926% (inactive)
OCCN1C[C@H](O)[C@@H](O)[C@H](O)[C@H]1CO,inactive,–
CCCCCCCCCCCCCCCCN,–,-12.9% (inactive)
Nc1cccc2c1CN(C1CCC(=O)NC1=O)C2=O (stereo not given),–,-1.65% (inactive)
CN(C)CCN(Cc1ccsc1)c1ccccn1,–,1.38% (inactive)
O=C(Cn1ccnc1[N+](=O)[O-])NCCO,–,-1.95% (inactive)
O[C@@H]1CO[C@H]2[C@@H]1OC[C@@H]2O,–,-16.1% (inactive)
COC(=O)c1ccc(NC(C)=O)cc1OC,–,-13.5% (inactive)
O=C(COCC(=O)N1CCN(C(c2ccccc2)c2ccccc2)CC1)Nc1ccc(Cl)cc1C(=O)O,–,-39.3% (inactive)
O=C(CCCCC(=O)Nc1c(I)cc(I)c(C(=O)O)c1I)Nc1c(I)cc(I)c(C(=O)O)c1I,–,-29.9% (inactive)
Clc1ccc(C(c2ccc(Cl)cc2)n2cc[n+](CC(OCc3ccc(Cl)cc3Cl)c3ccc(Cl)cc3Cl)c2)cc1 (stereo not given),8.91 µM (active),–
Nc1nccn2c(C3CCC(C(=O)O)CC3)nc(-c3cc4cccc(Cl)c4[nH]3)c12 (stereo not given),12.6 µM (active),–
Cc1nc2c([nH]1)CCN(C(=O)c1ccc(NC(=O)c3ccccc3-c3ccccc3)cc1)c1ccccc1-2,–,-20.3% (inactive)
OCCCc1ccccc1,–,-0.494% (inactive)
CC[C@H](NC(=O)[C@H](C)NC)C(=O)N1C[C@@H](O)C[C@H]1Cc1c(-c2[nH]c3cc(F)ccc3c2C[C@@H]2C[C@H](O)CN2C(=O)[C@H](CC)NC(=O)[C@H](C)NC)[nH]c2cc(F)ccc12,–,9.26% (inactive)

Compound,Potency,"activity change, negative = viability loss"
CCCCNc1ncc2c(-c3ccc(F)cc3)nn(CC3CCC(N)CC3)c2n1 (stereo not given),7.15 µM (active),–
O=C(Nc1ccccc1Br)N[C@@H]1CCN(c2ccc(C(F)(F)F)cn2)C1,–,-27.2% (inactive)
CCCCCCCCCCCCCCCCOP(=O)([O-])OCC[N+](C)(C)C,23.1 µM (active),–
C[C@]12CCC(=O)C=C1CC[C@H]1[C@@H]3CC[C@](O)(C(=O)CO)[C@@]3(C)C[C@H](O)[C@@]12F,–,3.23% (inactive)
CCCn1c(=O)c2[nH]c(C34CC5CC3C[C@@H](C5)C4)nc2n(CCC)c1=O,–,-2.21% (inactive)
CCC(c1ccc(O)cc1)C(CC)c1ccc(O)cc1 (stereo not given),15.8 µM (active),–
COc1ccc(/C=C\c2cc(OC)c(OC)c(OC)c2)cc1O,0.0089 µM (active),–
O=C(Nc1ccccc1-c1cn2c(CN3CCNCC3)csc2n1)c1cnc2ccccc2n1,7.08 µM (active),–
NCC(=O)Nc1cncc(-c2nn3c(=O)cc(N4CCNCC4)nc3s2)c1,–,1.69% (inactive)
O=C(Nc1ccc(Oc2ccc(Cl)cc2)c(Cl)c1)c1cc(I)cc(I)c1O,20.6 µM (active),–
COc1ccc(-c2cc(=S)ss2)cc1,–,-9.14% (inactive)
C=C1[C@H](CO)[C@@H](O)C[C@@H]1n1cnc2c(=O)[nH]c(N)nc21,–,-6.8% (inactive)
O=C(Cc1cccc(OC(F)(F)F)c1)Nc1ccc(CCCCc2nnc(NC(=O)Cc3ccccn3)s2)nn1,–,-4.14% (inactive)
CC(C)(C)CC(C)(C)c1ccc(O)c(Cc2ccc(Cl)cc2Cl)c1,5.8 µM (active),–
C=CCCCCCCCCC(=O)O,–,-5.51% (inactive)
CC(C)C[C@H](NC(=O)CNC(=O)c1cc(Cl)ccc1Cl)B1OC(=O)CC(CC(=O)O)(C(=O)O)O1 (stereo not given in full),0.355 µM (active),–
COc1cccc(OC)c1-c1cc(C(=O)NC2(C(=O)O)C3CC4CC(C3)CC2C4)nn1-c1ccnc2cc(Cl)ccc12 (stereo not given),–,-2.1% (inactive)
COc1nccc(-c2c(-c3ccc(F)cc3)ncn2C2CCNCC2)n1,–,-12.8% (inactive)
C=CCOc1ccccc1OCC(O)CNC(C)C (stereo not given),–,-18.8% (inactive)
CC(=O)O[C@]1(C(C)=O)CC[C@H]2[C@@H]3C=C(C)C4=CC(=O)CC[C@]4(C)[C@H]3CC[C@@]21C,–,-15.4% (inactive)
